According to PubChem BioAssay AID1063 (University of Pittsburgh Molecular Library Screening Center, 2008):
Out of some 200,000 compounds screened, about 18,000 (9%) were called active. Cut-off read from the data, not from the text of the source: active = inhibition above about 50%; inactive = the rest. The entries come from a sample that favours actives as a whole.

Test: antileishmanial activity against promastigotes – primary screen (AID 1063);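 note: promastigotes grown with compound for 44 hours at 28 °C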
Settings: Leishmania major promastigotes, resazurin fluorescence viability; at 10 µM; hits give high values

| Compound | inhibition |
| --- | --- |
| CCC(=O)NC(=S)Nc1ccc(NC(=O)c2ccco2)c(Cl)c1 | -3.46% (inactive) |
| CC(C)(C)n1nnnc1C(c1ccc(F)cc1)N1CCN(Cc2ccc3c(c2)OCO3)CC1 (stereo not drawn) | 48.1% (inactive) |
| CCOC(=O)C1(S(=O)(=O)c2ccc(Cl)cc2)CCN(Cc2ccccc2)CC1 | 29.3% (inactive) |
| COc1cc2c(cc1OC)C(c1ccncc1)CC(=O)N2 (stereo not drawn) | -6.82% (inactive) |
| CCC(C)(C)c1ccc(OCC(=O)N(C)C)c(C(C)(C)CC)c1 | 18.1% (inactive) |
| NC(=O)c1ccc(NC(=O)COC(=O)C(Cc2ccccc2)NC(=O)c2ccccc2)cc1 (stereo not drawn) | 1.11% (inactive) |
| CC(=O)n1cc([C@H]2C=C(C(=O)N3CCOCC3)O[C@@H](OCc3ccc(CO)cc3)C2)c2ccccc21 | 0.43% (inactive) |
| CCCCn1c(CCCNC(=O)CC)nc2ccccc21 | 12.4% (inactive) |
| Cn1cnc([N+](=O)[O-])c1Sc1ccccc1 | 51.5% (active) |
| CCn1c2ccccc2c2cc(NC(=O)COC(=O)c3ccccc3Br)ccc21 | -2.86% (inactive) |
| CCOC(=O)CSc1nc2ccc(C)cc2[nH]1 | -4.89% (inactive) |
| CCc1c(O)nc(SCC(=O)N2CCCCC2)n(-c2ccccc2C)c1=O | 1% (inactive) |
| Cc1cc2cc(CNC(=O)c3cccs3)ccc2[nH]1 | -4.21% (inactive) |
| Cc1c(C=O)n(C)n(-c2ccccc2)c1=O | 0.34% (inactive) |
| Cn1c(=O)n(C)c(=O)n(CC(=O)N2CCCCC2)c1=O | -4.15% (inactive) |
| CC(C)CC(=O)NC(=S)NNC(=O)c1cccc([N+](=O)[O-])c1 | 7% (inactive) |
| Cc1ccc(C(=O)NC(=S)Nc2ccccc2C)cc1 | 0.17% (inactive) |
| CCOc1ccc(C(=O)NC(=S)Nc2ccc(NC(=O)C(C)C)cc2)cc1[N+](=O)[O-] | -7.33% (inactive) |
| CCOC(=O)c1cnc2[nH]c3ccccc3n2c1=O | 7.85% (inactive) |
| CC(CC(=O)C1C(C)C=CCC1(C)C)NNC(N)=O (stereo not drawn) | -5.44% (inactive) |
| Cc1c(Cl)c([N+](=O)[O-])nn1CC(=O)NCC1CCCO1 (stereo not drawn) | -3.45% (inactive) |

| Compound | inhibition |
| --- | --- |
| C=CCn1nc(-c2ccccc2)c2c(C)onc2c1=O | 2.35% (inactive) |
| CCOc1cccc(-c2nn3c(-c4ccccn4)nnc3s2)c1 | 6.06% (inactive) |
| CC1(c2ccccc2)CC(C)(C)N(C(=O)c2cc([N+](=O)[O-])cc([N+](=O)[O-])c2)c2ccccc21 (stereo not drawn) | 99.6% (active) |
| O=C(NC1CCCCCC1)c1cccnc1Sc1ccc(Cl)cc1 | -4.38% (inactive) |
| COc1ccc(C(CCNCc2ccccc2F)c2ccc(F)cc2)cc1 (stereo not drawn) | 78.9% (active) |
| OC(COCCC12CC3CC(CC(C3)C1)C2)CN1CCCCC1 (stereo not drawn) | 92.4% (active) |
| Cc1nc([N+](=O)[O-])nn1C12CC3CC(CC(Br)(C3)C1)C2 | 98.2% (active) |
| COc1ccc2nc(/N=C(\N)NC(=O)Nc3ccccc3)nc(C)c2c1 | 99.9% (active) |
| NC(=O)C[n+]1cccc(C(N)=O)c1 | -3% (inactive) |
| COc1ccc2occ(C(=O)c3ccc(N=C(C)N(C)C)cc3)c2c1 | 100% (active) |
| O=C(c1ccccc1)c1ccc2nc(N3CCCCC3)c3nncn3c2c1 | -0.8% (inactive) |
| COc1ccccc1N1CCN(C(=O)c2cc(-c3ccc(Br)cc3)on2)CC1 | -7.17% (inactive) |
| COCCn1c(N)c(N(Cc2ccccc2)C(=O)C2CCCCC2)c(=O)[nH]c1=O | -6% (inactive) |
| CN(C)CCCNC(=O)/C=C/c1ccc(OCc2c(F)cccc2Cl)cc1 | 89.1% (active) |
| Cc1ccc(S(=O)(=O)N2CCN(S(=O)(=O)N3CCOCC3)CC2)cc1 | -6.92% (inactive) |
| COc1cccc(C(=O)Nc2nc3ccc(S(C)(=O)=O)cc3s2)c1 | 16% (inactive) |
| COc1ccc(OC)c(C(=O)c2coc3ccc(OC)cc23)c1 | 6.9% (inactive) |
| Cc1nc2c(-c3ccc(F)cc3)c(C)nn2c(C)c1CCC(=O)NCc1ccco1 | -2.49% (inactive) |
| C/C(=N\Nc1nc(N2CCOCC2)nc(N2CCOCC2)n1)c1ccc([N+](=O)[O-])cc1 | 7.51% (inactive) |
| COc1ccc(C2=NN(C(=O)CCC(=O)O)C(c3cccs3)C2)cc1OC (stereo not drawn) | -5.57% (inactive) |
| COc1cccc2cc(C(C)N(CCCN3CCOCC3)C(=O)Nc3ccc(Cl)cc3)oc12 (stereo not drawn) | 48.2% (inactive) |

| Compound | inhibition |
| --- | --- |
| COc1ccc(N2C(=O)CC(Nc3ccc(F)cc3)C2=O)c([N+](=O)[O-])c1 (stereo not drawn) | -0.61% (inactive) |
| C=CCn1c(C)cc(C2=NNC(=NCC)SC2)c1C | 58.5% (active) |
| Cc1cccc(NC(=O)c2nnn(-c3cccc(C(F)(F)F)c3)c2N)c1 | 3.89% (inactive) |
| Cc1cccc(C2c3[nH]c4ccccc4c3CCN2C(=O)c2cc(-c3cccn3C)n[nH]2)n1 (stereo not drawn) | 70.9% (active) |
| O=C(Nc1cccc2ncccc12)C(Cl)(Cl)Cl | -0.02% (inactive) |
| COc1cc(C(=O)N2C(=O)c3cccc(N)c3C2=O)cc(OC)c1OC | -3.21% (inactive) |
| S=C(NCC1COc2ccccc2O1)Nc1ccc(Br)cc1 (stereo not drawn) | -3.43% (inactive) |
| Cc1ccc(NC(=O)c2ccn(C(=O)Nc3ccccc3)n2)c(C)c1 | -1.05% (inactive) |
| S=c1[nH]nc(CSCc2ccc(Cl)cc2Cl)n1-c1ccccc1 | 14.5% (inactive) |
| COc1cccc(NC(=O)CC2C(=O)NCCN2C(=S)Nc2ccc(F)cc2)c1 (stereo not drawn) | -2.74% (inactive) |
| CN(C)CC(O)COc1ccc(C(C)(C)c2ccc(OCC(O)CN(C)C)cc2)cc1 (stereo not drawn) | 100% (active) |
| CCCCCc1ccc(-c2ccc(OCC)cc2)nc1 | -7.26% (inactive) |
| COc1ccccc1CNC(=O)COc1ccc(C)nc1[N+](=O)[O-] | 0.88% (inactive) |
| COC(=O)C1=C(C)N(c2ccc(C)cc2)/C(=C/c2ccc(O)cc2)C1=O | 97.8% (active) |
| S=c1[nH]nc(Nc2ccccc2)s1 | -10.1% (inactive) |
| COc1ccc(OCC(=O)N2CCOCC2)cc1 | 0.46% (inactive) |
| CCn1nccc1C(=O)Nc1ccc(S(=O)(=O)NC23CC4CC(CC(C4)C2)C3)cc1 | 47.6% (inactive) |
| CC(=O)Nc1ccc(-c2csc(NC=C3C(=O)OC(C)(C)OC3=O)n2)cc1 | 0.56% (inactive) |
| COC(=O)c1sccc1NC(=O)c1cc(OC)c(OC)c(OC)c1 | 8.27% (inactive) |
| CCOC(=O)N1CCN(C(=O)c2ccccc2N(Cc2ccccc2)S(=O)(=O)c2ccc(OC)cc2)CC1 | 43.4% (inactive) |
| Cc1ccc2[nH]c(C)c(CCNC(=O)NC3CCCCC3)c2c1 | 5.48% (inactive) |
